Source: PubChem (National Center for Advancing Translational Sciences (NCATS))
Sampled rows, rich in hits. Any-hit rate of the full collection: about 17%.
TDP1 cell CPT: growth inhibition of DT40 Tdp1-/-;hTDP1 cells with camptothecin (screen for TDP1 inhibitors). hit rate 12% among 420,000. AID 686979. Potency, µM (titrated, usually from 46.2 µM), usual class: inhibitors. chicken DT40 Tdp1-/-;hTDP1 cells + 20 nM CPT, ATP luminescence, 48 h; further: nearly all actives have a fitted effect of over 55% in size
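Chicken DT40 Tdp1-/- cells stably complemented with human TDP1 were seeded at 400 cells/well in medium containing 20 nM camptothecin, exposed to pin-transferred compounds, and grown at 37 °C for at least 48 hr. Viability was read as ATP luminescence.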
ATXN2 expr inh: reduces ATXN2 reporter expression in HEK-293 cells | HEK-293 ATXN2-luciferase reporter, luminescence, 24 h | Potency, µM (titrated, usually from 57 µM), hits mostly inhibitors | hit rate 0.72% among 360,000; further: nearly all actives have a fitted effect of over 55% in size
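qHTS (up to 57 uM final) was run with 24 h compound exposure of reporter cells at 37 °C. Each well was multiplexed: SteadyGlo luminescence measured ATXN2-luciferase expression after a fluorogenic Gly-Phe-AFC viability readout (25 uM final).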
HepG2 tox: HepG2 cytotoxicity, counter-screen for TGF-b inhibitors. HepG2 CAGA-GFP viability, ATP luminescence, 18 h. Potency, µM (doses to about 46.1 µM), actives largely listed as cytotoxic. hit rate 0.76% among 410,000
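CellTiter-Glo luminescence gave cytotoxicity after 18 hours at 37 degrees C. The cells were HepG2 CAGA-GFP in 1% FBS DMEM, stimulated with 500 pg/mL TGF-beta after compound addition. %Activity was normalised to no-cell wells (complete cell-killing) and DMSO (no toxicity), and curves were fitted and classified.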
ATXN viability: viability counter-screen for ATXN expression inhibitors. S2 cells (HEK-293 line with an ATXN2-luciferase reporter) viability, CellTiter-Fluor protease fluorescence, 24 h. AID 651635. hit rate 0.49% among 400,000. Potency, µM (titrated, usually from 56.7 µM), most hits filed as cytotoxic; further: nearly all actives have a fitted effect of over 40% in size
TDP1 cell noCPT: qHTS for Inhibitors of human tyrosyl-DNA phosphodiesterase 1 (TDP1): qHTS in cells in absence of CPT. DT40 Tdp1-/- hTDP1 cells, no CPT, ATP luminescence, 48 h. Potency, µM (top dose mostly 46.2 µM), actives largely listed as inhibitors. hit rate 15% among 420,000. AID 686978, 2013; further: nearly all actives have a fitted effect of over 55% in size
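Camptothecin absent (DMSO only). Human TDP1-complemented DT40 knockout cells, 400 cells/well, 37 °C for minimum 48 hr; ATP measured via CellTiter-Glo, 30 min dark incubation, luminescence.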
TGFb inhibitor: inhibitors of TGF-b signaling; hit rate 1.2% among 410,000; Potency, µM (top dose mostly 46.1 µM), actives largely listed as inhibitors; HepG2 CAGA-GFP TGF-b/SMAD3 reporter, GFP fluorescence, 18 h; TGF-beta stimulated, 500 pg/mL final; AID 588855; further: nearly all actives have a fitted effect of over 65% in size
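Per well, imaged GFP fluorescence of HEPG2 CAGA-GFP cells gives the signal; cells get compound, then TGF-beta (500 pg/mL final), 18 h at 37 degrees C; %Activity versus -TGF-beta and +DMSO controls.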
Of the large screens only hits and unclear results are named; the others gave an inactive call. The call rests on the fitted dose curve; in most records, active means well fitted curve in the direction sought with a large enough effect; inconclusive means small, poorly fitted or top-dose-only effect, or another doubt; inactive means no such curve, though single readings can be large; an effect the other way counts as inactive or inconclusive.

COCC(=O)N1CCc2cc(OC)c(OC)cc2C1COc1ccc2c(C)cc(=O)oc2c1 (stereo unspecified)	TDP1 cell noCPT inconclusive, TGFb inhibitor inconclusive
CC(C)C[C@]1(c2ccccc2)ON(c2ccccc2C(F)(F)F)C1=O	TDP1 cell CPT inconclusive, ATXN2 expr inh inconclusive
O=C(Cn1c2[n+](c3ccc(C(F)(F)F)cc31)CCCCC2)Nc1ccc(Br)cc1	none (no result: ATXN2 expr inh)
CCCC(=O)NC(Nc1c(C)n(C)n(-c2ccccc2)c1=O)C(Cl)(Cl)Cl (stereo unspecified)	none (no result: ATXN2 expr inh)
COc1ccc(SC[C@H](Cc2ccccc2)N2CC[C@@H](NC(=O)OCc3ccccc3)CCC2=O)cc1	TDP1 cell CPT inconclusive, TDP1 cell noCPT 16µM, TGFb inhibitor inconclusive
COc1ccc2c(c1)c(=O)c(S(=O)(=O)c1ccc(C)cc1)cn2Cc1ccccc1C	TDP1 cell CPT inconclusive, TDP1 cell noCPT 18µM, TGFb inhibitor inconclusive
O=C(NC1CCN(Cc2cccc([N+](=O)[O-])c2)CC1)c1ccccc1	none
CCc1ccccc1N(CC(=O)NCc1ccco1)C(=O)c1snc(C(N)=O)c1N	TDP1 cell CPT inconclusive, TDP1 cell noCPT 18µM
N#Cc1c(-c2cccs2)nc(SCC(=O)c2cccs2)[nH]c1=O	none
COc1ccc(/C=C2\C=Cc3ccccc32)cc1	none (no result: ATXN2 expr inh, ATXN viability)
COC(=O)c1ccccc1NC(=O)CSc1nnc(-c2ccc(OC)cc2)n1C	none
CCc1ccc(NC(=O)CSc2nc3ccccc3c(=O)n2CCCN2CCC(C)CC2)cc1	TDP1 cell CPT inconclusive, TDP1 cell noCPT 23µM
C=CCN1C(=O)C(CC(=O)Nc2ccc(OCCC)cc2)N(CCCN2CCN(Cc3ccccc3)CC2)C1=S (stereo unspecified)	TDP1 cell CPT 23.1µM, ATXN2 expr inh inconclusive, ATXN viability inconclusive, TDP1 cell noCPT 20.6µM, TGFb inhibitor inconclusive
Cc1cccc(-c2nnc3n(CCc4ccccc4)c(=O)c4ccccc4n23)c1	TDP1 cell CPT inconclusive, TDP1 cell noCPT 25.9µM, TGFb inhibitor inconclusive
Cc1ccc(OCC(=O)N/N=C/C=C/c2ccco2)cc1	TDP1 cell CPT 8.2µM, TDP1 cell noCPT 7.3µM
Cc1ccccc1Cn1c(=N)n(CC(=O)c2ccco2)c2ccccc21	TDP1 cell CPT 23µM, TDP1 cell noCPT 16µM, TGFb inhibitor 10µM
O=C(Cc1ccc([N+](=O)[O-])cc1)N1N=C(c2ccncc2)CC1(O)C(F)(F)F (stereo unspecified)	TDP1 cell CPT 20.6µM, ATXN viability inconclusive, TDP1 cell noCPT inconclusive (no result: ATXN2 expr inh)
O=c1[nH]c(C2CCN(S(=O)(=O)/C=C/c3ccccc3)CC2)nc2c1nnn2Cc1ccc(F)cc1	TDP1 cell CPT 21µM, TDP1 cell noCPT 18µM
O=C(NCCN1CCCCC1)c1cc(Cl)ccc1Cl	none
Cc1ccccc1C(=O)Nc1ccccc1-c1nnn(CC(=O)Nc2ccc3c(c2)OCCO3)n1	TDP1 cell CPT 23µM, ATXN viability inconclusive, TDP1 cell noCPT 15µM
CC(C)CN(C(=O)CCc1ccccc1Cl)c1c(N)n(Cc2ccccc2)c(=O)[nH]c1=O	none
CCN(CC)CCOC(=O)c1ccc(NC(=O)c2cc3cccc(OC)c3oc2=O)cc1	TDP1 cell CPT 21µM, TDP1 cell noCPT inconclusive
CCOC(=O)c1c(NC(=O)c2ccccc2C)sc2c1CCCC2	TDP1 cell noCPT inconclusive (no result: ATXN2 expr inh, ATXN viability)
CCc1ccc(-n2c(SCc3c(C)noc3C)nnc2-c2ccncc2)cc1	TDP1 cell CPT 21µM, TDP1 cell noCPT inconclusive
CC(C)COc1ccccc1C1CC(=O)Nc2cc3c(cc21)OCO3 (stereo unspecified)	TDP1 cell CPT 2.59µM, ATXN2 expr inh inconclusive, ATXN viability inconclusive, TDP1 cell noCPT 4.11µM, TGFb inhibitor inconclusive
CCn1c(C(=O)N2CCC(C(=O)N3CCN(c4ccc(OC)cc4)CC3)CC2)cc2sccc21	TDP1 cell CPT 9.2µM, TDP1 cell noCPT 13µM (no result: ATXN2 expr inh, ATXN viability)
